Assay results reported in the OligoGym collection.

Target: FAM174A
Test: pooled miR-30 sensor sort-seq; sequence = guide strand
Conditions: shRNA
Also: reference of the scale not given here.

Sequence	sensor-assay potency score (higher = more potent)
ATATCTCCTAGTCTTTCGGTTT	-1.26
TTCTAAAGGTGTCAATTCCATA	-1.28
TTCTTCTTCTCATCCTGACCGT	-0.117
TCTTCTTCTCATCCTGACCGTC	-0.459
TAGTCTTTCGGTTTCTTCTTCT	0.156
TATCTCCTAGTCTTTCGGTTTC	-1.02
ATTTTCTATGTTAGTGTCCAAA	-1.74
TGTTAGTGTCCAAAACTCCATA	-0.864
AAGTACACCAGCACCGCGCCGC	-0.391
TTGGCATCAAACAACGTGTTGT	-0.0509
TAGTTCAGGCAGCAACAGCAGG	-1.17
TGATCGTCCGTCTCAAGCCCGG	-1.42
